Test results taken from the supplement of paper PMC10646978.
± gives the standard deviation.

Tests used:
Conditions in all cases: modulator concentration 10 µM
[1] = test system: RAW-Dual (murine macrophage reporter line); experiment: NF-kB reporter (SEAP) activity fold change vs agonist alone; higher = enhanced NF-kB activity
How it was run: (§1)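 RAW-Dual murine macrophage reporter cells were plated at 50 000 per well in 384-well plates, pin-transferred compound to 10 μM final, and pre-incubated for 1 hour at 37 °C before a PRR agonist was added and the cells incubated overnight. NF-κB activity was read from supernatant SEAP with QUANTI-Blue at 620 nm absorbance, and IRF activity from Lucia luciferase with QUANTI-Luc by luminescence. Each signal was expressed as fold change by dividing by the mean agonist-only control on the same plate. Two replicate plates were averaged, with errors obtained by propagation.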

[2] = test system: RAW-Dual (murine macrophage reporter line); experiment: IRF reporter (Lucia luciferase) activity fold change vs agonist alone; higher = enhanced IRF activity
How it was run: as §1

[3] = test system: RAW-Dual (murine macrophage reporter line); experiment: viability score (confluency relative to resting cells, overnight) (fraction); higher = more viable, active = viable (0.7 or more)
How it was run: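 RAW-Dual macrophages in 384-well plates were treated overnight with compound at 10 μM final. IncuCyte imaging recorded confluency, and IncuCyte software built two confluency masks across every imaged well. The viability score expresses confluency relative to resting cells and was judged against a cutoff, which a compound met only if both masks exceeded 70% of resting cells.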

[4] = agonist: CpG ODN 1826 0.5 ug/mL

SMILES | NF-kB reporter [1, 4] | NF-kB reporter ([1]; agonist: LPS 0.1 ug/mL) | NF-kB reporter ([1]; agonist: MPLA […]) | IRF reporter ([2]; agonist: 3'3'-cGAMP 10 ug/mL) | IRF reporter ([2]; agonist: LPS 0.1 ug/mL) | IRF reporter ([2]; agonist: MPLA […]) | viability score [3]
Oc1ccc2ccccc2c1SSc1c(O)ccc2ccccc12 | 0.639 ± 0.15 | 0.993 ± 0.14 | 1.18 ± 0.15 | 0.09 ± 0.0053 | 0.919 ± 0.1 | 0.908 ± 0.096 | 0.963 (active)
CC1(C)CC(=O)c2sc(NC(=O)c3ccccc3)nc2C1 | 1.05 ± 0.078 | 1.08 ± 0.12 | 1 ± 0.036 | 0.807 ± 0.048 | 1 ± 0.13 | 1.02 ± 0.12 | 1 (active)
COc1ccc(CNCc2cccc3ccccc23)cc1 | 0.715 ± 0.12 | 1.06 ± 0.1 | 1.15 ± 0.11 | 0.877 ± 0.035 | 0.945 ± 0.1 | 1.31 ± 0.14 | 0.967 (active)
CCOc1ccccc1NC(=O)NCCc1csc(-n2nc(C)cc2C)n1 | 0.996 ± 0.069 | 1.14 ± 0.096 | 0.797 ± 0.12 | 1.12 ± 0.085 | 0.983 ± 0.061 | 0.938 ± 0.41 | 1.01 (active)
O=C(Nc1cc(C(F)(F)F)cc(C(F)(F)F)c1)c1c(F)cccc1F | 0.953 ± 0.099 | 1.07 ± 0.075 | 0.911 ± 0.069 | 0.987 ± 0.07 | 1.29 ± 0.14 | 1.07 ± 0.072 | 1.01 (active)
CCOC(=O)C1=C(C)NC(C)=C(C(=O)OCC)C1c1cc(Cl)cc(Cl)c1OC | 0.478 ± 0.064 | 0.44 ± 0.037 | 1.05 ± 0.1 | 1.07 ± 0.16 | 0.852 ± 0.039 | 2.23 ± 0.43 | 0.216 (inactive)
C=C(CC)C(=O)c1ccc(OCC(=O)O)c(Cl)c1Cl [Prestw-259] | 0.596 ± 0.14 | 0.588 ± 0.077 | 0.722 ± 0.049 | 0.563 ± 0.02 | 1.85 ± 0.21 | 1.53 ± 0.17 | 0.953 (active)
CS(=O)(=O)O.Cc1ccc(N(CC2=NCCN2)c2cccc(O)c2)cc1 | 0.981 ± 0.19 | 1.03 ± 0.34 | 0.957 ± 0.09 | 0.628 ± 0.019 | 1.09 ± 0.28 | 1.04 ± 0.08 | 1 (active)
CCCCCc1ccc(-c2ccc(-c3noc(-c4ccc(CCCC)cc4)n3)cc2)cc1 | 0.969 ± 0.08 | 0.97 ± 0.07 | 0.914 ± 0.086 | 0.94 ± 0.067 | 1.32 ± 0.25 | 1.45 ± 0.31 | 1.01 (active)
CC(=O)N1CCC(C(=O)NCc2cccnc2-c2cnn(C)c2)CC1 | 1.02 ± 0.11 | 1.06 ± 0.11 | 0.903 ± 0.099 | 1.04 ± 0.095 | 1.18 ± 0.074 | 1.15 ± 0.25 | 0.995 (active)
CN1CCN(c2ccc(-c3cccc(NC(=O)COc4ccc(Cl)cc4Cl)c3)nn2)CC1 | 0.46 ± 0.09 | 0.922 ± 0.086 | 1 ± 0.13 | 0.65 ± 0.043 | 1.16 ± 0.18 | 1.12 ± 0.29 | 0.982 (active)
COc1ccc(N2C(=O)C(=Cc3ccc([N+](=O)[O-])s3)SC2=S)cc1 | 0.879 ± 0.17 | 1.55 ± 0.14 | 1.71 ± 0.16 | 0.439 ± 0.012 | 1.25 ± 0.23 | 1.2 ± 0.26 | 0.9 (active)
O=S(=O)(Oc1cccc2ccccc12)c1ccc(F)cc1 | 0.832 ± 0.1 | 0.926 ± 0.096 | 1.12 ± 0.1 | 0.789 ± 0.036 | 1.06 ± 0.064 | 1.12 ± 0.096 | 0.999 (active)
C=CC(C)(O)CCC=C(C)C (configuration not stated) | 0.988 ± 0.085 | 0.841 ± 0.062 | 0.999 ± 0.11 | 1.01 ± 0.038 | 1.22 ± 0.16 | 1.34 ± 0.28 | 1.03 (active)
COc1cccc(-c2ccc(NC(=O)C3=C(C(=O)O)CCC3)c(F)c2)c1 | 0.954 ± 0.25 | 0.806 ± 0.088 | 1.01 ± 0.088 | 2.42 ± 0.23 | 2.04 ± 0.35 | 1.38 ± 0.24 | 0.91 (active)
COc1ccc(OC)c(C2CC(c3ccc(Cl)cc3)=NN2S(C)(=O)=O)c1 (configuration not stated) | 0.853 ± 0.073 | 0.897 ± 0.09 | 1.04 ± 0.12 | 0.829 ± 0.068 | 1.15 ± 0.22 | 1.19 ± 0.43 | 0.986 (active)
COC(CNS(=O)(=O)c1cccnc1)c1ccc(C)s1 (configuration not stated) | 1.06 ± 0.073 | 0.992 ± 0.086 | 1.01 ± 0.096 | 1.01 ± 0.04 | 1.02 ± 0.048 | 0.958 ± 0.12 | 0.997 (active)
Cc1cc(CNC(=O)CCc2ccc(S(C)(=O)=O)cc2)c(C)o1 | 1.24 ± 0.44 | 1.03 ± 0.084 | 1.04 ± 0.066 | 0.928 ± 0.046 | 0.97 ± 0.18 | 1 ± 0.11 | 0.999 (active)
CCN(CC)c1ccc(C=NN2C(=O)c3ccccc3C2=O)cc1 | 1.05 ± 0.088 | 1.08 ± 0.07 | 1.01 ± 0.061 | 0.827 ± 0.04 | 1.05 ± 0.1 | 1.11 ± 0.15 | 0.994 (active)
CCC1SC(=NN=Cc2cccc3ccccc23)NC1=O (configuration not stated) | 1.08 ± 0.14 | 0.974 ± 0.087 | 0.972 ± 0.044 | 0.92 ± 0.034 | 1.01 ± 0.085 | 0.974 ± 0.2 | 1 (active)
CCc1ccccc1N(CC(=O)Nc1ccc(Cl)cc1C)S(C)(=O)=O | 0.842 ± 0.087 | 1.05 ± 0.068 | 0.893 ± 0.047 | 0.88 ± 0.12 | 1.08 ± 0.14 | 0.876 ± 0.18 | 1 (active)
Oc1c2c(nc3cc(-c4ccc(Br)cc4)nn13)CCS2 | 1.06 ± 0.084 | 1.04 ± 0.064 | 0.857 ± 0.082 | 0.857 ± 0.03 | 1.19 ± 0.16 | 0.921 ± 0.2 | 1.01 (active)
NCCNc1ccc(NCCN)c2c1C(=O)c1ccncc1C2=O.O=C(O)/C=C\C(=O)O.O=C(O)/C=C\C(=O)O | 0.917 ± 0.04 | 1 ± 0.085 | 1.13 ± 0.066 | 1.02 ± 0.049 | 1.36 ± 0.29 | 1.66 ± 0.55 | 0.97 (active)
CN1C(=O)OC(C)(C)C1=O | 1.01 ± 0.12 | 1.09 ± 0.075 | 1.05 ± 0.03 | 1.04 ± 0.17 | 1.01 ± 0.14 | 0.957 ± 0.22 | 1 (active)
CN1CCC(=C2c3ccccc3C=Cc3ccccc32)CC1.Cl | 0.727 ± 0.13 | 0.808 ± 0.067 | 0.904 ± 0.048 | 0.794 ± 0.049 | 1 ± 0.19 | 0.974 ± 0.2 | 0.651 (inactive)
O=C(NC1CC2CCC1C2)c1ccccc1 (configuration not stated) | 0.907 ± 0.09 | 0.994 ± 0.081 | 0.972 ± 0.046 | 1.02 ± 0.11 | 1.01 ± 0.13 | 0.869 ± 0.15 | 0.995 (active)
